According to publication doi:10.1101/2024.03.05.583629:

molecular target: pT7_6His-AlfaTag-HOXD13 (human, UniProt P35453 263-343); experiment: PADIT-seq; settings: dsDNA, one strand shown
Sequence (P35453 263-343): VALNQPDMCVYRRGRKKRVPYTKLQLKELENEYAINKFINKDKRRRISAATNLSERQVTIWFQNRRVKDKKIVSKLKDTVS

Sequence | binding signal
CTCGAGGATATCAAGATCTGGCCTCGGCGTTTTAGATGGAACCTCTAGCTAGCCGACTCACTATAGGGATAATCGCCCTGAGCAAAGACC | 0.145 ± 0.106 log2FC
CTCGAGGATATCAAGATCTGGCCTCGGCATTTTACAAGGAACCTCTAGCTAGCCGACTCACTATAGGGATAATCGCCCTGAGCAAAGACC | 3.41 ± 0.0871 log2FC
CTCGAGGATATCAAGATCTGGCCTCGGCGCGTTTGCGGGAACCTCTAGCTAGCCGACTCACTATAGGGATAATCGCCCTGAGCAAAGACC | -0.387 ± 0.156 log2FC
CTCGAGGATATCAAGATCTGGCCTCGGCTATTTAAAAGGAACCTCTAGCTAGCCGACTCACTATAGGGATAATCGCCCTGAGCAAAGACC | 2.42 ± 0.0909 log2FC
CTCGAGGATATCAAGATCTGGCCTCGGCAGTCCACGCGGAACCTCTAGCTAGCCGACTCACTATAGGGATAATCGCCCTGAGCAAAGACC | -0.993 ± 0.114 log2FC
CTCGAGGATATCAAGATCTGGCCTCGGCTTAGTAAAAGGAACCTCTAGCTAGCCGACTCACTATAGGGATAATCGCCCTGAGCAAAGACC | 1.23 ± 0.0947 log2FC
CTCGAGGATATCAAGATCTGGCCTCGGCCAGGTAAAAGGAACCTCTAGCTAGCCGACTCACTATAGGGATAATCGCCCTGAGCAAAGACC | 0.0831 ± 0.0976 log2FC
CTCGAGGATATCAAGATCTGGCCTCGGCATTTTAACCGGAACCTCTAGCTAGCCGACTCACTATAGGGATAATCGCCCTGAGCAAAGACC | 1.17 ± 0.0785 log2FC
CTCGAGGATATCAAGATCTGGCCTCGGCTTTTTAAATGGAACCTCTAGCTAGCCGACTCACTATAGGGATAATCGCCCTGAGCAAAGACC | 1.81 ± 0.0949 log2FC
CTCGAGGATATCAAGATCTGGCCTCGGCTATCTAAAAGGAACCTCTAGCTAGCCGACTCACTATAGGGATAATCGCCCTGAGCAAAGACC | -0.377 ± 0.118 log2FC
CTCGAGGATATCAAGATCTGGCCTCGGCATTTTACGCGGAACCTCTAGCTAGCCGACTCACTATAGGGATAATCGCCCTGAGCAAAGACC | 2.16 ± 0.0812 log2FC
CTCGAGGATATCAAGATCTGGCCTCGGCCTTTTAGAAGGAACCTCTAGCTAGCCGACTCACTATAGGGATAATCGCCCTGAGCAAAGACC | 0.357 ± 0.088 log2FC
CTCGAGGATATCAAGATCTGGCCTCGGCATTTTAAGTGGAACCTCTAGCTAGCCGACTCACTATAGGGATAATCGCCCTGAGCAAAGACC | 1.18 ± 0.0951 log2FC
